Common to all, as to assay: NCI-60 one-dose screen, 48 h (100 = growth as untreated, 0 = no growth, -100 = all killed)
Conditions in all cases: 10 µM unless noted

Assay [1] concerns T-47D breast.
The test system of assay [2] is BT-549 breast.
Assay [3] deals with MDA-MB-435 melanoma.
Assay [4] relates to SW-620 colon.
Assay [5] deals with MCF7 breast.
In assay [6] the test system is HCT-116 colon.
The subject of assay [7] is HCC-2998 colon.
The test system of assay [8] is KM12 colon.

Compounds without any hit were thinned out: in the full panel of roughly 83,000, 20% have a hit.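 Single-dose data. Exposure time 48 hours. Values below 10 considered active.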 Values without a mark were called inactive. The source made the active and inactive calls.

In the case of `C/C(=N/NC(N)=S)c1sc(Nc2cccc(Cl)c2)nc1C`, the growth in assay [1] was 30.9%; in assay [2], 84.1%; in assay [3], 84.5%; in assay [4], 81.8%; in assay [5], 76.1%; in assay [6], 74.4%. The growth was 107% in assay [7] and 87.8% in assay [8].
In the case of `c1ccc(-c2nc3sc(-c4ccccc4)cn3n2)cc1`, the growth was 36.7% in assay [1]; 99.9% in assay [2]; 99.2% in assay [3]; 94.9% in assay [4]; 38.3% in assay [5]; 88.9% in assay [6]. Further, the growth in assay [7] is 104%; in assay [8], 81.1%.
As to `Cc1cc2[nH]c(=O)c3c4ncccc4cn3c2cc1C`, the growth was 56.5% in assay [1]; 105% in assay [2]; 11.1% in assay [3]; -26.9% (active) in assay [4]; 11.6% in assay [5]; -77.1% (active) in assay [6]. For the same molecule, the growth in assay [7] was 13.7%; in assay [8] it was 25.1%.
With `OC(COc1ccccc1)CN1CCN(c2ccc(Cl)cc2)CC1` (stereo not drawn), the growth in assay [1] was 102%; in assay [2], 101%; in assay [3], 121%; in assay [4], 98.7%; in assay [5], 102%; in assay [6] it was 92.6%. Further, the growth in assay [7] is 109%; in assay [8] it was 98%.
Regarding `COc1cccc(/C=C2\C=C(c3ccccc3)N(Cc3ccccc3)C2=O)c1`, the growth in assay [1] was 59.8%; in assay [2], 69.7%; in assay [3], -32.3% (active); in assay [4], 43.5%; in assay [5], 32.5%; in assay [6] it was 48.3%. Further, the growth was 66.6% in assay [7] and 53.4% in assay [8].
On to `O=C(Cc1ccc(F)c(Cl)c1)Nc1cc(C2(C(F)(F)F)CC2)nn1CC1CCCCC1`, for which the growth was -0.285% (active) in assay [1]; 5.11% (active) in assay [2]; 3.02% (active) in assay [3]; 12.6% in assay [4]; -0.278% (active) in assay [5]; 5.8% (active) in assay [6]. Moreover, the growth is 14.9% in assay [7] and 0.921% (active) in assay [8].
Take `c1ccc(CO[C@H]2CO[C@H]3[C@@H]2OC[C@@H]3Oc2ccc(Nc3ncnc4ccsc34)cc2)cc1`: the growth in assay [1] was 38.9%; in assay [2], 68.9%; in assay [3] it was 83.9%; in assay [4], 87.6%; in assay [5] it was 64.9%; in assay [6], 68.9%. The growth in assay [7] is 104%; in assay [8] it was 86.2%.
`CCc1ccc(Oc2c(-c3ccc(OCCc4cccc(C(F)(F)F)c4)cc3O)n[nH]c2C(F)(F)F)cc1`: the growth in assay [1] is 6.59% (active); in assay [2], 86.5%; in assay [3] it was 27.1%; in assay [4] it was 14.7%; in assay [5], 27.8%; in assay [6], 0% (active). Besides, the growth in assay [7] was 89.4%; in assay [8] it was 46.4%.
For the molecule `C[C@]12CC[C@@H]3c4cc(OC(F)F)c(OS(N)(=O)=O)cc4CC[C@H]3[C@@H]1CC[C@@H]2OS(N)(=O)=O`, the growth is 43.4% in assay [1]; 62.7% in assay [2]; 42.8% in assay [3]; 22% in assay [4]; 20.2% in assay [5]; 20.3% in assay [6]. For the same molecule, the growth in assay [7] is 74.1%; in assay [8] it was 35.6%.
Take `COc1cc(C(=O)/C=C/c2ccc(OCCCCCC[P+](c3ccccc3)(c3ccccc3)c3ccccc3)cc2)cc(OC)c1OC`: the growth in assay [1] is -21.5% (active); in assay [2], -47.6% (active); in assay [3] it was -58.9% (active); in assay [4], -80.4% (active); in assay [5], -68.1% (active); in assay [6], -77.3% (active). The growth in assay [7] was -20.3% (active); in assay [8] it was -86.8% (active).
Take `COc1ccc(C(=O)n2nc(-c3ccccc3)nc2N)cc1OC`: the growth was 56.4% in assay [1]; 94.6% in assay [2]; 109% in assay [3]; 90.3% in assay [4]; 44.3% in assay [5]; 98.2% in assay [6]. In addition, the growth in assay [7] is 97.9%; in assay [8], 85.8%.
As for `O=C(Nc1c2ccccc2nc2ccccc12)c1ccccc1CN1C(=O)c2ccccc2C1=O`, the growth was 33.4% in assay [1]; 76.2% in assay [2]; 30.3% in assay [3]; 15.5% in assay [4]; 10.3% in assay [5]; 16.1% in assay [6]. Further, the growth in assay [7] was 41.4%; in assay [8] it was 26%.
As for `COc1ccc(C(=O)C[C@]2(O)C(=O)Nc3c(Cl)ccc(Cl)c32)cc1`, the growth was 29.9% in assay [1]; 49.8% in assay [2]; -40.9% (active) in assay [3]; 21.4% in assay [4]; 19.7% in assay [5]; 17% in assay [6]. The growth was 23.1% in assay [7] and 47.6% in assay [8].
For the molecule `COc1cc(C(=O)/C=C/c2c(Cl)nc3sccn23)cc(OC)c1OC`, the growth was 81.3% in assay [1]; 81.3% in assay [2]; 72.5% in assay [3]; 65.8% in assay [4]; 54.8% in assay [5]; 52.3% in assay [6]. Further, the growth in assay [7] is 104%; in assay [8], 56.7%.
In the case of `N#CC1=C(N)Oc2c(sc3c(Br)cccc23)C1c1ccc(Br)cc1` (stereo not drawn), the growth in assay [1] is 23.3%; in assay [2] it was 48.3%; in assay [3] it was -53% (active); in assay [4] it was 24.4%; in assay [5], 10.9%; in assay [6] it was 26.6%. Besides, the growth in assay [7] was 12.9%; in assay [8], 17.8%.
With `COc1ccc2nc(NCCCNCCO)c3sc4ccc(F)cc4c(=O)c3c2c1`, the growth in assay [1] was 72.2%; in assay [2], 91.6%; in assay [3], -69% (active); in assay [4] it was -66.4% (active); in assay [5], 17.8%; in assay [6], -67.2% (active). The growth in assay [7] is -82.9% (active); in assay [8], -58.7% (active).

The record behind these values is PubChem BioAssay (NCI).
